# Measured values taken from PubChem BioAssay AID382 (SGCOxCompounds, 2006).
# Several values for one entry are separate records, joined by “and”; a condition that tells them apart may be missing. Identical values can stand only once. Activity calls are given as the source filed them. No rule for the calls is given here.
# Target: Dual specificity protein kinase CLK1 (Homo sapiens) (UniProt P49759)
# Experiment: CLK1 binders by thermal stabilization, biophysical, recombinant human kinase, DSF (AID 382)
# Details: at 10 µM, protein 1.7 µM, buffer 10 mM HEPES, pH 7.5, NaCl 150 mM, with 50 µM L-Arg/L-Glu (1:1), stronger effect = higher value
# Sequence of Dual specificity protein kinase CLK1 (Homo sapiens) (P49759 whole entry, looked up): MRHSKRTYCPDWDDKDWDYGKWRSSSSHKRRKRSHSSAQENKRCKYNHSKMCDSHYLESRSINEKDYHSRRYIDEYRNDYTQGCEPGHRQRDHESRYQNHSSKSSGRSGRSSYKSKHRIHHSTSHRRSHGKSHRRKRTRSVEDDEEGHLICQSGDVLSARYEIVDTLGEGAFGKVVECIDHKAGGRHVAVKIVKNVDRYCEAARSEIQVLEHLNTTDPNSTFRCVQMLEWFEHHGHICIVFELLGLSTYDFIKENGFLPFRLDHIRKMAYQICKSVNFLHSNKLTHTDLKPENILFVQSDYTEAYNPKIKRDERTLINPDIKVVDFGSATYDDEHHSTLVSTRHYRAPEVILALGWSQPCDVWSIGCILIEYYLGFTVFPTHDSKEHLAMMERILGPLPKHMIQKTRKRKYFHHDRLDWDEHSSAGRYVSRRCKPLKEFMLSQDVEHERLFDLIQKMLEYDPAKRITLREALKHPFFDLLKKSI
row,Compound,Tm shift
1,COc1ccc(Nc2nc(N)c(C(=O)c3ccc(OC)cc3)s2)cc1,4.5 Celsius (active)
2,Nc1nc(Nc2ccccc2)sc1C(=O)c1ccc(F)cc1,3.2 Celsius (active)
3,Nc1nc(Nc2ccc(F)cc2)sc1C(=O)c1ccccc1,3.3 Celsius (active)

# Same assay, conditions: at 10 µM, protein 2 µM, buffer 10 mM HEPES, NaCl 150 mM, stronger effect = higher value
row,Compound,Tm shift
1,COC(=O)c1cnc2oc3ccc(O)cc3c2c1-c1ccccc1,6.11 Celsius (active)
2,O=C1c2ccccc2-c2n[nH]c3cccc1c23,4.9 Celsius (active)
3,Brc1c(Br)c(Br)c2n[nH]nc2c1Br,3.97 Celsius (active)
4,N=C(N)SCCCn1cc(C2=C(c3c[nH]c4ccccc34)C(=O)NC2=O)c2ccccc21,10.3 Celsius (active)
5,O=c1cc(-c2ccccc2)oc2cc(O)c(O)c(O)c12,4.05 Celsius (active)
6,COc1cc2ncnc(Nc3cccc(O)c3)c2cc1OC,4.15 Celsius (active)
7,COc1cc(O)c2c(c1)oc(=O)c1c3cc(O)c(O)cc3oc21,3.2 Celsius (active)
8,CC1N=C2SC=CN2C(=O)C1CCN1CCC(=C(c2ccccc2)c2ccc(F)cc2)CC1 (centres undefined),6.74 Celsius (active)
9,CC(C)n1cnc2c(Nc3cccc(Cl)c3)nc(NCCO)nc21,5.26 Celsius (active)
10,O=c1c(-c2ccc(O)cc2)coc2cc(O)cc(O)c12,3.77 Celsius (active)
11,CN(C)CCCn1cc(C2=C(c3c[nH]c4ccccc34)C(=O)NC2=O)c2ccccc21,6.98 Celsius (active)
12,O=c1c(O)c(-c2ccc(O)c(O)c2)oc2cc(O)cc(O)c12,8.34 Celsius (active) and 6.74 Celsius (active)
13,Cc1cc(O)c2c(c1)C(=O)c1cc(O)cc(O)c1C2=O,3.11 Celsius (active)

# Same assay, conditions: at 10 µM, protein 2 µM, buffer 10 mM HEPES, NaCl 150 mM, with 50 mM Arg/Glu, stronger effect = higher value
row,Compound,Tm shift
1,CC(=O)c1cccc(-c2cnc3ccc(NCC4CC4)nn23)c1,5.75 Celsius (active)
2,Clc1cccc(-c2cnc3ccc(NC4CCOCC4)nn23)c1,6.06 Celsius (active)
3,Clc1cccc(Nc2ccn3ncc(-c4ccc5c(c4)OCO5)c3n2)c1,6.85 Celsius (active)

# Same assay, conditions: at 10 µM, protein 2 µM, buffer 10 mM HEPES, pH 7.5, NaCl 150 mM, with 50 µM L-Arg/L-Glu (1:1), stronger effect = higher value
row,Compound,Tm shift
1,N#Cc1ccc(-c2cnc3ccc(NC4CCOCC4)nn23)cc1,7.2 Celsius (active)
2,Nc1ccc(-c2cnn3ccc(Nc4cccc(Cl)c4)nc23)cc1,5.8 Celsius (active)
3,O=c1[nH]c(O)c2c1c1c3ccccc3nc1n1cncc21,4.5 Celsius (active)
4,CCN(CC)CCNC(=O)c1c(C)[nH]c(/C=C2\C(=O)Nc3ccc(Cl)cc32)c1C,6.6 Celsius (active)
5,O=C1NCc2c1c1c3ccccc3[nH]c1c1[nH]c3ccccc3c21,3.1 Celsius (active)
6,CC(C)[C@@H](CO)Nc1ccc2ncc(-c3cccc(O)c3)n2n1,4.2 Celsius (active)
7,CC(=O)c1cccc(-c2cnc3ccc(NC4CCOCC4)nn23)c1,5.2 Celsius (active)
8,Nc1cccc(-c2cnn3ccc(Nc4cccc(Cl)c4)nc23)c1,3.6 Celsius (active)
9,CCC(CO)Nc1ccc2ncc(-c3cccc(OC(F)(F)F)c3)n2n1 (centres undefined),5.3 Celsius (active)
10,CC(C)[C@@H](CO)Nc1ccc2ncc(-c3cccc(OC(F)(F)F)c3)n2n1,4.6 Celsius (active)
11,CCC(CO)Nc1ccc2ncc(-c3ccc(CO)cc3)n2n1 (centres undefined),5.3 Celsius (active)
12,CC(=O)Nc1cccc(-c2cnc3ccc(N[C@H](CO)C(C)C)nn23)c1,7.4 Celsius (active)

# Same assay, conditions: at 10 µM, protein 2 µM, buffer 10 mM HEPES, pH 7.5, NaCl 150 mM, with 50 mM Arg/Glu, stronger effect = higher value
row,Compound,Tm shift
1,Nc1ncnc2c1c(I)cn2[C@@H]1O[C@H](CO)C(O)C1O (some centres undefined),5.2 Celsius (active)
2,CC(C)n1cnc2c(Nc3cccc(Cl)c3)nc(NCCO)nc21,4.6 Celsius (active)
3,CN(C)CCCn1cc(C2=C(c3c[nH]c4ccccc34)C(=O)NC2=O)c2ccccc21,4.4 Celsius (active)
4,NC1=N/C(=C2/CCNC(=O)c3[nH]c(Br)cc32)C(=O)N1,4.4 Celsius (active)

# Same assay, conditions: measured here: replicate experiment 2, at 10 µM, run 2, protein 2 µM, buffer 10 mM HEPES, NaCl 150 mM, stronger effect = higher value
row,Compound,Tm shift
1,COC(=O)c1cnc2oc3ccc(O)cc3c2c1-c1ccccc1,3.9 Celsius
2,O=C1c2ccccc2-c2n[nH]c3cccc1c23,3.2 Celsius
3,CC1N=C2SC=CN2C(=O)C1CCN1CCC(=C(c2ccccc2)c2ccc(F)cc2)CC1 (centres undefined),3.6 Celsius
4,O=c1c(O)c(-c2ccc(O)c(O)c2)oc2cc(O)cc(O)c12,6 Celsius
